High-throughput results as filed in PubChem BioAssay.
In the library only some 18% were active in any assay of this set; here they are far more common.
Gal4-VP16 FLuc – Gal4-VP16 reporter inhibition counter-screen. Drosophila S2 Gal4-VP16 UAS-luciferase, luminescence, 20 h. Potency, µM (doses to about 53.6 µM), hits mostly inhibitors. 310,000 compounds, 3.5% hits. AID 2546;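 further: Gal4-VP16 expression switched on by copper sulfate through the metallothionein promoter; nearly all actives have a fitted effect of over 50% in size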
TDP1 cell CPT – growth inhibition of DT40 Tdp1-/-;hTDP1 cells with camptothecin (screen for TDP1 inhibitors) | chicken DT40 Tdp1-/-;hTDP1 cells + 20 nM CPT, ATP luminescence, 48 h | Potency, µM (highest dose often 46.2 µM), most hits filed as inhibitors | 420,000 compounds, 12% hits | AID 686979; further: nearly all actives have a fitted effect of over 55% in size
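Chicken DT40 Tdp1-/- cells complemented with human TDP1, 400 cells/well, exposed to compounds plus 20 nM camptothecin for at least 48 h at 37 C; viability read as ATP content by CellTiter-Glo luminescence.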
RORg inh – blocks mouse ROR gamma transcriptional activity; Drosophila S2 Gal4-RORgamma UAS-luciferase reporter, 20 h; Potency, µM (top dose mostly 53.6 µM), most hits filed as inhibitors; 310,000 compounds, 5.4% hits; AID 2551; further: nearly all actives have a fitted effect of over 60% in size
Target sequence (P51450 whole entry, looked up, the tested form may be a part): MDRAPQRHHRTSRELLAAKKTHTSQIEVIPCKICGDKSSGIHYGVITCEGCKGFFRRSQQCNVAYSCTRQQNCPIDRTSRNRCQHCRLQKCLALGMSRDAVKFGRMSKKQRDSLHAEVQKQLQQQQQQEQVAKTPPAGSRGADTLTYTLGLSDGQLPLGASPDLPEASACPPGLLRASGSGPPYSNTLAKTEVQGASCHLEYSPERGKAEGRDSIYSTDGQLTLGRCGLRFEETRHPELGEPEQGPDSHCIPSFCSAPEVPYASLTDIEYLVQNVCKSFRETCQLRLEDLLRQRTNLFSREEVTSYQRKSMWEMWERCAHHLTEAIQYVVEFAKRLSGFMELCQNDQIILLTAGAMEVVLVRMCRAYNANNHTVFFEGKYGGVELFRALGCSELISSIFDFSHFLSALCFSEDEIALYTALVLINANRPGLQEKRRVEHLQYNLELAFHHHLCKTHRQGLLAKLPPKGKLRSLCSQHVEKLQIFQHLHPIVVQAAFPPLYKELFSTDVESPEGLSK
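Schneider cells (Drosophila), stable Gal4 DBD–ROR gamma + UAS-luc; 1 hr cmpd preincubation; Cu2+ induction 700 uM final; 20 hr ambient; luminescence.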
IL1B secr inh – inhibitors of inflammasome signaling (IL-1 beta secretion); THP-1 LPS/ATP IL-1B secretion, AlphaLISA, 16 h; stronger effect = lower value; 360,000 compounds, 4.7% hits; activity change, % at 57.5 µM; AID 743279; in the data active means activity change below about -50%; inconclusive means mostly about -30% to -49%
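Secreted IL-1B measured by AlphaLISA bead assay after 16 h compound exposure of THP-1 cells; compounds (final up to 57.5 uM) added 1 h before LPS (250 ng/mL) and ATP (1.25 mM) stimulation; lower signal means less secretion.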
DT40 TDP1 no CPT – qHTS for Inhibitors of human tyrosyl-DNA phosphodiesterase 1 (TDP1): qHTS in cells in absence of CPT | DT40 Tdp1-/- hTDP1 cells, no CPT, ATP luminescence, 48 h | Potency, µM (top dose mostly 46.2 µM), actives largely listed as inhibitors | 420,000 compounds, 15% hits | AID 686978, 2013; further: nearly all actives have a fitted effect of over 55% in size
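Growth of hTDP1-complemented DT40 Tdp1-knockout cells is measured by ATP luminescence after at least 48 hr compound exposure at 37 °C, with DMSO substituting for the 20 nM CPT used in the parallel screen.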
LDHA inh – inhibitors of human lactate dehydrogenase A; activity change, % (values are at about 110 or 230 µM); AID 1347041; 480,000 compounds, 0.15% hits; purified LDHA, NADH/diaphorase-resazurin fluorescence; stronger effect = lower value; P00338; in the data active means activity change below about -30%; inconclusive means mostly about -25% to -30%
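LDH5 2 nM; NADH 0.06 mM, pyruvate 0.2 mM; 200 mM Tris pH 7.4, EDTA, Tween-20; 5 min RT. Detection: diaphorase 0.133 mg/mL + resazurin 37 µM, fluorescence ex540/em590 at 0 and 20 min; normalized to enzyme-free and DMSO wells.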
Hits are given with their value; 0 = inactive; ? = inconclusive; - = no result shown; ! = repeats disagree. Unless noted, the call rests on the fitted dose curve; in most records, active means well fitted curve in the direction sought with a large enough effect; inconclusive means small, poorly fitted or top-dose-only effect, or another doubt; inactive means no such curve, though single readings can be large; an effect the other way counts as inactive or inconclusive.

SMILES	Gal4-VP16 FLuc	TDP1 cell CPT	RORg inh	IL1B secr inh	DT40 TDP1 no CPT	LDHA inh
O=[N+]([O-])/C=C/c1cc2ccccc2[nH]1	?	20.6µM	10µM	0	18.4µM	0
CCc1noc(C)c1C(=O)Nc1sc2c(c1C(N)=O)CCC2	-	-	-	-	-	0
COc1ccc(C(=S)N2CCN(c3cccc(Cl)c3)CC2)c(OC)c1	0	2.6µM	0	0	4.1µM	0
Cn1c2ccccc2c2cnn(CC(=O)N3CCCCC3)c(=O)c21	0	0	0	0	0	0
Cc1ccccc1OC(C)C(=O)N1CCC(Cc2ccccc2)CC1 (configuration not stated)	0	?	0	-55	?	0
S=C(NCCc1ccccc1)Nc1ccc(Cl)cc1	?	21µM	6.3µM	0	4.6µM	0
COc1ccc(OC)c(NC(=O)c2cc3ccccc3o2)c1	0	0	0	0	0	0
CC(=O)c1sc2nc(CSc3nnnn3-c3ccccc3)[nH]c(=O)c2c1C	0	0	?	0	0	0
O=C(Cn1cc(SCc2c(F)cccc2Cl)c2ccccc21)N1CCCC1	-	?	-	-	7.3µM	0
O=C(Nc1cccc(S(=O)(=O)Nc2ccccc2F)c1)c1ccco1	-	0	-	0	0	0
COc1ccc(CC(=O)N2N=C(c3ccncc3)CC2(O)C(F)(F)F)cc1 (configuration not stated)	0	5.2µM	11µM	0	4.6µM	0
Cc1ccc(NC(=O)c2cc3c(s2)CCCC3)cc1	0	?	?	-53.3	0	0
CCc1nnc(NC(=O)c2cc(=O)[nH]c3ccccc23)s1	-	-	-	-	-	0
CCOC(=O)N1CCN(C(=O)c2ccc3c(c2)NC(=O)/C(=C\c2cccc(C)c2)S3)CC1	0	?	0	0	13µM	0
CC(C)C(=O)N1CCN(c2c(Cl)cccc2[N+](=O)[O-])CC1	0	0	0	0	?	0
COC(=O)c1ccc(C(=O)N(C)Cc2cccnc2)s1	-	-	-	-	-	0
Cc1ccc(C)c(NC(=O)C(=O)NCCc2c[nH]c3ccccc23)c1	0	0	?	0	?	0
CCOc1ccc(NS(=O)(=O)c2ccc(C(=O)N3CCCCC3)cc2)cc1	?	14.6µM	?	0	13µM	0
Cc1cccc(C(=O)NCC(=O)N(C)Cc2ccc(-c3ccc(Cl)cc3)o2)c1	-	-	-	-	-	0
COc1ccc(NC(=O)c2cc([N+](=O)[O-])ccc2N2CCCCC2)cc1OC	-	20.6µM	-	0	?	0
CCOC(=O)C1=NN(c2ccccc2)C2(S1)SC(C(C)=O)=C(C)N2c1ccccc1 (configuration not stated)	0	?	0	0	15µM	0
Cc1ccc(Cl)cc1NC1=C/C(=N\S(=O)(=O)c2cccs2)c2ccccc2C1=O	5µM	5.2µM	0	-99	2.9µM	0
CC[C@@H](C)[C@H](NC(=O)[C@H](C)n1nnc2ccccc2c1=O)C(=O)O	-	-	-	-	-	0
COc1cc(NC(=S)Nc2cccnc2)cc(OC)c1	?	0	10µM	0	?	0
CCC(=O)N1c2ccc(S(=O)(=O)N3CCN(c4ccc([N+](=O)[O-])cc4)CC3)cc2CC1C (configuration not stated)	?	9.2µM	?	0	7.31µM	0
SMILES	Gal4-VP16 FLuc	TDP1 cell CPT	RORg inh	IL1B secr inh	DT40 TDP1 no CPT	LDHA inh
Cc1nn(C)c(C)c1CN(C)C(=O)c1cc2n(n1)C(C(F)(F)F)CC(c1cccs1)N2 (configuration not stated)	0	25.9µM	?	0	16.4µM	0
O=C1CCCc2c1cc(C(=O)NC1CCCC1)c(=O)n2-c1ccc(C(F)(F)F)cc1	-	-	-	-	-	0
COc1cccc(CNC(=O)c2cc(C3CC3)nc3c2cnn3C(C)C)c1	-	?	-	-52.9	?	0
Cc1[nH]c2ccccc2c1/C=C/c1c(C)[nH]c2ccccc12	-	11.2µM	-	-	10µM	0
CCOC(=O)N=Nc1c(O)n(CC)c2ccccc12	?	0	0	0	0	0
Cc1nn(C)cc1CN(C)C(=O)c1nn2c(c1Cl)NC(c1cccs1)CC2C(F)(F)F (configuration not stated)	0	?	0	0	12.6µM	0
Cc1ccc(SCc2nc(-c3ccc(C(=O)NCc4ccccc4Cl)cc3)oc2C)cc1	-	8.2µM	-	-	9.2µM	0
Cc1cccc(S(=O)Cc2ccc(C(=O)NC3CCCCCC3)o2)c1 (configuration not stated)	-	11.6µM	-	-	?	0
O=C(c1cc2ccccc2[nH]1)N(Cc1ccc(F)cc1)C1CC1	-	-	-	-	-	0
COC(=O)c1ccccc1NC(=O)Cn1c(-c2ccccc2)nc(C)cc1=O	-	-	-	-	-	0
Cc1cc(N/N=C/c2ccccc2[N+](=O)[O-])nc(-n2nc(C)cc2C)n1	0.891µM	1.16µM	?	-97.4	0.92µM	0
CCCn1c(=O)[nH]c(=O)c2c1nc(-c1ccc(OC)cc1)n2CCOC	-	-	-	-	-	0
Cc1ccc2nc(NC(=O)CSc3nccn3Cc3ccccc3)sc2c1	-	25.9µM	-	-	?	0
Cc1sc2nc(SCC(=O)N3CC(C)OC(C)C3)n(C)c(=O)c2c1C (configuration not stated)	0	?	0	0	13µM	0
COc1cc(NC(=S)NC(C)(C)C)c(OC)cc1Cl	?	?	5.01µM	0	0	0
Cc1nc2ccc(N=NC3=C(O)CC(C)(C)CC3=O)cc2s1	0	0	0	0	?	0
COc1cc(C2C=C(Nc3ccccc3)C(=O)N2c2ccccc2)ccc1O (configuration not stated)	0	?	0	?	?	0
O=C(Nc1cccc2ncccc12)C1CCCN(S(=O)(=O)c2ccc(Br)cc2)C1 (configuration not stated)	-	-	-	-	-	0
O=C(NCc1ccc(F)cc1)C1CCCN1S(=O)(=O)c1ccccc1C(F)(F)F (configuration not stated)	-	13µM	-	0	?	0
CCOC(=O)N=Nc1c(O)n(Cc2ccccc2)c2ccccc12	0	?	?	0	?	0
Fc1ccccc1CNC1C2CC3CC(C2)CC1C3 (configuration not stated)	-	-	-	-	-	0
